Compound activity: PubChem, National Center for Advancing Translational Sciences (NCATS)
HCV inhibitor – qHTS Assay for Inhibitors of Hepatitis C Virus (HCV). Huh7.5.1 HCVcc-Cre infection, luciferase reporter, 44 h. 340,000 compounds, 3.4% hits. Potency, µM (series often up to 41.8 µM), inactives show at the top dose activity change, negative = inhibition, actives largely listed as inhibitors; active = well fitted inhibition curve with a large enough effect; inconclusive = small, poorly fitted or top-dose-only effect, or another doubt; inactive = no such curve, though single readings can be large or run the other way; also: potency is read from the fitted curve at half-maximal effect
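Antiviral activity was scored by luciferase reporter output from cells infected with HCVcc-Cre (~0.5 moi) in presence of compound, 44 h infection period, cells seeded 1,000/well 4 h prior.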
HCMV antiviral – qHTS Assay for inhibitors of the human cytomegalovirus (HCMV); HFF cells, HCMV-luciferase reporter, 72 h; hits give low values; activity change, negative = inhibition, % at 57.5 µM; 410,000 compounds, 4.5% hits; in the data active = activity change below about -60%; inconclusive = no clear call, values can overlap the other calls; inactive = above about -39%
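Screen run at 2 compound doses on HFFs infected with reporter HCMV, MOI 1 PFU/cell. Luciferase activity from cell lysates at 72 h post infection gave inhibition relative to buffer-only and Salinomycin wells.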
VACV Venus inh – qHTS for Stage-Specific Inhibitors of Vaccinia Orthopoxvirus: Venus Reporter Primary qHTS | Vaccinia virus Venus reporter expression, fluorescence | Potency, µM (titrated, usually from 36.5 µM), inactives show top-dose activity change, negative = inhibition, hits mostly inhibitors | 330,000 compounds, 0.46% hits; calls by dose curve; tested in A549 cells; also: potency is read from the fitted curve at half-maximal effect; nearly all actives have a fitted effect of over 30% in size
Lassa entry inh – qHTS for Inhibitors of binding or entry into cells for Lassa Virus | AID 540256, 2011 | Potency, µM (top dose mostly 37.9 µM), for inactives: at the highest dose activity change, negative = inhibition, usual class: inhibitors | Lassa virus pseudotype entry inhibition, cell reporter | 300,000 compounds, 1.2% hits; calls by dose curve; tested in HEK293 cells; also: potency is read from the fitted curve at half-maximal effect; nearly all actives have a fitted effect of over 50% in size
MARV entry inh – qHTS for inhibitors of binding or entry into cells for Marburg Virus. Potency, µM (titrated, usually from 37.8 µM), inactives show at the highest dose activity change, negative = inhibition, actives largely listed as inhibitors. 300,000 compounds, 1.8% hits. AID 540276, 2011. Marburg virus pseudotyped entry inhibition, cell reporter; calls by dose curve; tested in HEK293 cells; also: potency is read from the fitted curve at half-maximal effect
VACV mCherry inh – qHTS for Stage-Specific Inhibitors of Vaccinia Orthopoxvirus: mCherry Reporter Primary qHTS; Vaccinia virus mCherry reporter infection, fluorescence; Potency, µM (series often up to 36.5 µM), inactives show top-dose activity change, negative = inhibition, usual class: inhibitors; 310,000 compounds, 0.63% hits; calls by dose curve; tested in A549 cells; also: potency is read from the fitted curve at half-maximal effect; nearly all actives have a fitted effect of over 35% in size
An asterisk follows results filed as active; i = inactive; ? = inconclusive; nt = no result shown; [ ] = another dose, or the depositor's remark. Hits are enriched below; roughly 7.8% of the tested compounds scored in any of these assays. % is scaled to controls: 0 for no effect and ±100 for the full control effect.

SMILES | HCV inhibitor | HCMV antiviral | VACV Venus inh | Lassa entry inh | MARV entry inh | VACV mCherry inh
CCCCn1c(SCC(=O)Nc2nnc(C(C)C)s2)nc2c1c(=O)n(C)c(=O)n2C | ? | -74.7* | nt | ? | -4.5% | nt
COc1cc(-c2cc(C(=O)Nc3ccc(O)cc3)c3ccccc3n2)cc(OC)c1OC | ? | -0.5 | -8.3% | nt | nt | ?
Cc1ccc2nc(SCC(=O)NCC3Cc4cc(-c5ncccc5C)ccc4O3)[nH]c2c1 (stereo not drawn) | nt | nt | -16.6% | nt | nt | -21.9%
COc1cc2c(cc1OC)n(Cc1ccc([N+](=O)[O-])cc1)c(=O)n1nc(-c3ccccc3)nc21 | nt | -3.3 | -28.1% | -28.5%[46.1 µM] | nt | -24.6%
CSc1cccc(NS(=O)(=O)c2ccc(C(C)=O)cc2)c1 | ? | -67.6* | -13.3% | ? | ? | -7.2%
Cc1ccc(C(NC(=O)C2CCN(CCCOc3ccccc3)CC2)c2ccccn2)cc1 (stereo not drawn) | nt | -13.7 | -11.5% | nt | nt | -6.8%
COc1ccc(-c2onc(C)c2-c2ccc(C(=O)OC(C)C)o2)c(O)c1 | 6.31µM* | -8.0 | ? | ? | ? | ?
COc1cc(-c2c(OC)cccc2OC)cc2c1OCCN(Cc1cn[nH]c1-c1ccc(Cl)cc1)C2 | nt | nt | 0.0% | nt | nt | -3.9%
O=C(Nc1ccccc1)N(C1=NCCCCS1)c1ccccc1 | -16.5% | -104.1* | 1.4% | 13.5% | -7.2% | nt
O=C1C(n2ccc3ccccc32)c2cccc(F)c2N1Cc1ccc(Cl)nc1 (stereo not drawn) | nt | -13.0 | nt | nt | nt | nt
O=C(/C=C/c1ccccc1)CC(O)(c1ccccc1)C(F)(F)C(F)F (stereo not drawn) | ? | ? | -21.3% | ? | ? | -5.0%
NNC(=O)c1cncc(Br)c1 | 10.5% | 1.2 | -19.9% | -0.4% | -2.1% | -27.1%
Cc1cc(C(=O)OCC(=O)Nc2nc(-c3ccccc3)cs2)c(C)o1 | ? | -101.4* | ? | ? | -3.0% | nt
O=C(Nc1ccccc1)Nc1ccc(Cl)c(S(=O)(=O)N2CCOCC2)c1 | ? | -62.4* | -21.1% | -21.4%[46.1 µM] | ? | i
CCCc1nnc2c(N(C)S(=O)(=O)c3ccc(C)cc3)nc3ccccc3n12 | 11.2% | -69.4* | -12.6% | -0.1% | -3.0% | i
O=C(Nc1ccccc1)N(C1=NCCCCS1)c1cccc2ccccc12 | 5.2% | 30.6 | nt | 6.8% | 9.3% | nt
CCCCCCCCCC[n+]1ccc(/C=C/c2c(C)[nH]c3ccccc23)cc1 | nt | nt | 397.9% | nt | nt | ?
CCC(=O)c1ccc(OCC(=O)NCCC2=CCCCC2)c(OC)c1 | -19.3% | -26.5 | nt | nt | nt | nt
COCC(=O)Nc1cc(C(=O)N2CC3CCCC2C3)c2c(c1)nc(-c1ccncc1)n2C (stereo not drawn) | nt | nt | -6.1% | nt | nt | -2.2%
C=CCC12OC3(OC)CC1[C@H](C)[C@@H](c1ccccc1)C2[C@@]3(C)O (stereo partly drawn) | nt | nt | nt | nt | 0.3%[14.2 µM] | nt
CCN(CC)CCCNc1nc2ccccc2c2[nH]c3ccc(OC)cc3c12 | ? | -93.4* | 10µM* | ? | ? | ?
COC(=O)CNc1nc(-c2cccnc2)nc2ccccc12 | ? | -2.6 | -17.0% | 19.0% | -0.2% | -17.1%
CCOC(=O)Cn1nc(C)c(NC(=O)COc2ccc(C)c(C)c2)c1C | 0.3% | -61.5* | 0.3% | 3.9%[46.1 µM] | 13.9%[46.1 µM] | -5.9%
O=c1oc2ccccc2c(N2CCCC2)c1[N+](=O)[O-] | 0.1% | -94.1* | -2.0% | -18.9%[46.1 µM] | 4.2%[46.1 µM] | -12.7%
O=[N+]([O-])c1ccc2nc(-[n+]3c(-c4ccccc4)cc(-c4ccccc4)cc3-c3ccccc3)[nH]c2c1 | ? | nt | ? | 23.1µM* | ? | ?
SMILES | HCV inhibitor | HCMV antiviral | VACV Venus inh | Lassa entry inh | MARV entry inh | VACV mCherry inh
Cc1ccc(NC(=O)c2ccc3c(c2)CCN3S(C)(=O)=O)cc1C | 11.2µM* | 72.2 | -25.9% | ? | ? | i
O=c1n(-c2ccccc2)c(=O)n2n1CC[C@@H]1C(=NOC[C@@H](O)COCc3ccco3)[C@H]3O[C@H]3[C@@H](O)[C@H]12 | nt | nt | nt | nt | -22.9%[14.2 µM] | nt
COc1ccc(NC(=O)c2cc(-c3ccccc3O)no2)cc1 | nt | 17.9 | -7.7% | ? | nt | -1.8%
COc1ccc(NC(=O)C2(C)Cc3c(-c4ccc5c(c4)OCO5)ccnc3O2)cn1 (stereo not drawn) | nt | ? | ? | nt | nt | -8.7%
CCOCCCn1c(=N)c(C(=O)NCc2cccnc2)cc2c(=O)n3ccccc3nc21 | nt | -15.8 | 0.4% | 9.8%[46.1 µM] | ? | 2.1%
COc1ccc(N2C3=[N+](CCCC3)CC2(C)O)cc1 (stereo not drawn) | 5.1% | -77.9* | nt | 3.0% | 3.7% | nt
C=COCCCNc1ncnc2sc(-c3ccccc3)cc12 | 8.91µM* | ? | nt | nt | nt | nt
Cn1c(/C=C/c2ccc(Cl)cc2)c([N+](=O)[O-])c(=O)n(C)c1=O | ? | -98.2* | nt | nt | nt | nt
COc1ccc([C@]23Cc4ccccc4[C@H](O2)C2=C(CC(C)(C)CC2=O)O3)cc1 | nt | nt | nt | nt | 6.3%[14.2 µM] | nt
Cc1ccc(S(=O)(=O)C(CNC(=O)COc2ccccc2)c2cccs2)cc1 (stereo not drawn) | nt | -10.1 | -1.7% | -15.2%[46.1 µM] | nt | 0.7%
COc1ccccc1CNC(=O)COC(=O)/C=C/c1cccs1 | 4.3% | -25.6 | -6.2% | 1.4% | -37.9% | i
O=S(=O)(Nc1ccc(N2CCCCC2)cc1)c1ccccc1F | -27.3% | -18.7 | -11.7% | -4.1% | 16.6% | i
Cn1c(CCNC(=O)C2CC23CCN(C(=O)C2=CCCC2)CC3)nc2ccccc21 (stereo not drawn) | nt | nt | -0.1% | nt | nt | -4.6%
O=C(CNC(=O)c1ccccc1Cl)N/N=C/c1ccc([N+](=O)[O-])s1 | 12.6µM* | -92.8* | ? | ? | ? | ?
C=CCn1c(SCC(=O)Nc2ccc(-c3nc4ccc(C)cc4s3)cc2)nnc1-c1ccccc1 | 10µM* | 49.1 | -17.0% | ? | ? | ?
Cc1ccc(C)c(N(C)S(=O)(=O)c2ccc3[nH]cc(C(=O)NCCN4CCOCC4)c(=O)c3c2)c1 | -14.8% | 20.5 | -14.6% | ? | ? | -12.8%
COc1ccc2[nH]cc(CCNC(=O)c3ccccc3Cl)c2c1 | 5.3% | -83.8* | -4.4% | -10.4% | 1.8%[46.1 µM] | ?
CN(C(=O)c1sc2nc(N3CCOCC3)c3c(c2c1N)CCCC3)c1ccccc1 | 11.2µM* | ? | -20.2% | 3.55µM* | ? | -23.8%
CC(=O)N(c1cc(C)ccc1C)c1ccccc1[N+](=O)[O-] | -0.5% | -63.2* | -16.5% | 19.3%[46.1 µM] | ? | -10.9%
Brc1cccc(Nc2nc(-c3cccnc3)cs2)c1 | 10µM* | 113.0 | -22.0% | ? | -14.4% | ?
CCCN1C(=O)c2[nH]nc(-c3ccc(OC)cc3)c2C1c1ccccn1 (stereo not drawn) | nt | 198.8 | -3.4% | -0.3%[46.1 µM] | -15.1%[46.1 µM] | -8.8%
CCN(CC(=O)Nc1cc(Cl)ccc1C)C(=O)C1CCCCC1 | 8.9% | -61.1* | -2.8% | 3.4% | ? | 2.5%
